Positions count from the first letter of the chain named.
Target: T1, SIX6 (Homo sapiens, UniProt O95475 114-200, L167I)
T1 sequence: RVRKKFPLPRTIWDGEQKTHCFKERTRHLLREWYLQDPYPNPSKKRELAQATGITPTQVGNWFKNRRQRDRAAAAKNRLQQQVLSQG
Experiment: PBM; 200 nM protein, PBS
Conditions: dsDNA, one strand shown

Q: For AGTGATCC, which binding signal is on record?
A: 11.1 upbm affinity estimate (log intensity, higher = more binding, comparable within an allelic series)

Q: With AGGGATCA as the sequence, how does the binding signal read?
A: 11.1 upbm affinity estimate (log intensity, higher = more binding, comparable within an allelic series)

Q: How did the binding signal turn out when ATACTAAC was run?
A: 10.1 upbm affinity estimate (log intensity, higher = more binding, comparable within an allelic series)

Q: With CAGATATC as the sequence, how does the binding signal read?
A: 11.1 upbm affinity estimate (log intensity, higher = more binding, comparable within an allelic series)

Q: Which binding signal does the source give for GGATCACA here?
A: 11.1 upbm affinity estimate (log intensity, higher = more binding, comparable within an allelic series)

Q: AGATGATA was tested. Which binding signal did it give?
A: 11.1 upbm affinity estimate (log intensity, higher = more binding, comparable within an allelic series)

Target: HOXA4 (Homo sapiens, UniProt Q00056 201-287, W262R)
Sequence (Q00056 201-287 W262R): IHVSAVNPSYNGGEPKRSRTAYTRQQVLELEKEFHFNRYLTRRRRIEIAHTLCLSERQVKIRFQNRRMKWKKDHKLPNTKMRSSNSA
Experiment: PBM; 200 nM protein, PBS
Conditions: dsDNA, one strand shown

Q: How did the binding signal turn out when CCCCAGGC was run?
A: 9.71 upbm affinity estimate (log intensity, higher = more binding, comparable within an allelic series)

Q: With AGCCCGAG as the sequence, how does the binding signal read?
A: 9.9 upbm affinity estimate (log intensity, higher = more binding, comparable within an allelic series)

Q: For CCCTGGTC, which binding signal is on record?
A: 9.79 upbm affinity estimate (log intensity, higher = more binding, comparable within an allelic series)

Q: For CCGGACGG, which binding signal is on record?
A: 9.78 upbm affinity estimate (log intensity, higher = more binding, comparable within an allelic series)

Q: How did the binding signal turn out when GCACCACC was run?
A: 9.87 upbm affinity estimate (log intensity, higher = more binding, comparable within an allelic series)

Q: How did the binding signal turn out when CCCGACGC was run?
A: 9.83 upbm affinity estimate (log intensity, higher = more binding, comparable within an allelic series)

Q: For CAGGCTTC, which binding signal is on record?
A: 9.89 upbm affinity estimate (log intensity, higher = more binding, comparable within an allelic series)

Q: For CCCCCTTC, which binding signal is on record?
A: 9.36 upbm affinity estimate (log intensity, higher = more binding, comparable within an allelic series)

Q: For GCCCGGAC, which binding signal is on record?
A: 9.85 upbm affinity estimate (log intensity, higher = more binding, comparable within an allelic series)

Q: How did the binding signal turn out when GCGGACCC was run?
A: 9.75 upbm affinity estimate (log intensity, higher = more binding, comparable within an allelic series)

Q: How did the binding signal turn out when GAGGTTGC was run?
A: 9.8 upbm affinity estimate (log intensity, higher = more binding, comparable within an allelic series)

Q: Which binding signal does the source give for CCCCCCAG here?
A: 9.46 upbm affinity estimate (log intensity, higher = more binding, comparable within an allelic series)

Q: CCGAAGGC was tested. Which binding signal did it give?
A: 9.78 upbm affinity estimate (log intensity, higher = more binding, comparable within an allelic series)

Q: How did the binding signal turn out when TAATTTGA was run?
A: 10.4 upbm affinity estimate (log intensity, higher = more binding, comparable within an allelic series)

Q: How did the binding signal turn out when GCCAAGCC was run?
A: 9.84 upbm affinity estimate (log intensity, higher = more binding, comparable within an allelic series)

Q: How did the binding signal turn out when CCCTCTCG was run?
A: 9.84 upbm affinity estimate (log intensity, higher = more binding, comparable within an allelic series)

Q: How did the binding signal turn out when CCCCACGG was run?
A: 9.8 upbm affinity estimate (log intensity, higher = more binding, comparable within an allelic series)

Q: For GATCCCCC, which binding signal is on record?
A: 9.9 upbm affinity estimate (log intensity, higher = more binding, comparable within an allelic series)

Q: ATGAATGA was tested. Which binding signal did it give?
A: 10.2 upbm affinity estimate (log intensity, higher = more binding, comparable within an allelic series)

Q: For CAGCCTCC, which binding signal is on record?
A: 9.65 upbm affinity estimate (log intensity, higher = more binding, comparable within an allelic series)

Q: ACCTTCGC was tested. Which binding signal did it give?
A: 9.98 upbm affinity estimate (log intensity, higher = more binding, comparable within an allelic series)

Q: GCCCCGAC was tested. Which binding signal did it give?
A: 9.84 upbm affinity estimate (log intensity, higher = more binding, comparable within an allelic series)

Q: For CAGGAAGG, which binding signal is on record?
A: 9.86 upbm affinity estimate (log intensity, higher = more binding, comparable within an allelic series)

Q: For GCCGGCCC, which binding signal is on record?
A: 9.58 upbm affinity estimate (log intensity, higher = more binding, comparable within an allelic series)

Q: For CCGGCAGG, which binding signal is on record?
A: 9.95 upbm affinity estimate (log intensity, higher = more binding, comparable within an allelic series)

Q: Which binding signal does the source give for CGCGCGCG here?
A: 9.91 upbm affinity estimate (log intensity, higher = more binding, comparable within an allelic series)

Q: For GCCTCCCA, which binding signal is on record?
A: 9.78 upbm affinity estimate (log intensity, higher = more binding, comparable within an allelic series)

Q: How did the binding signal turn out when AGCCACGG was run?
A: 9.87 upbm affinity estimate (log intensity, higher = more binding, comparable within an allelic series)

Q: Which binding signal does the source give for GACCCTCC here?
A: 9.82 upbm affinity estimate (log intensity, higher = more binding, comparable within an allelic series)

Q: Which binding signal does the source give for GGGGGAAC here?
A: 9.66 upbm affinity estimate (log intensity, higher = more binding, comparable within an allelic series)

Q: CCGAGAGG was tested. Which binding signal did it give?
A: 9.76 upbm affinity estimate (log intensity, higher = more binding, comparable within an allelic series)

Q: With CCCGAAGG as the sequence, how does the binding signal read?
A: 9.83 upbm affinity estimate (log intensity, higher = more binding, comparable within an allelic series)

Q: With CCCGAGGG as the sequence, how does the binding signal read?
A: 9.81 upbm affinity estimate (log intensity, higher = more binding, comparable within an allelic series)

Target: HOXC9 (Homo sapiens, UniProt P31274 178-260, K195R)
Sequence (P31274 178-260 K195R): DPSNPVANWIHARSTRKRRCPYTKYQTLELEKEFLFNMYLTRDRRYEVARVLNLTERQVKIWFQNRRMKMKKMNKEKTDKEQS
Experiment: PBM; 200 nM protein, PBS
Conditions: dsDNA, one strand shown

Q: Which binding signal does the source give for AGCCCGAG here?
A: 9.64 upbm affinity estimate (log intensity, higher = more binding, comparable within an allelic series)

Q: Which binding signal does the source give for CCGGACGG here?
A: 9.56 upbm affinity estimate (log intensity, higher = more binding, comparable within an allelic series)

Q: CCCGACGC was tested. Which binding signal did it give?
A: 9.46 upbm affinity estimate (log intensity, higher = more binding, comparable within an allelic series)

Q: For CAGGCTTC, which binding signal is on record?
A: 9.38 upbm affinity estimate (log intensity, higher = more binding, comparable within an allelic series)

Q: Which binding signal does the source give for ATGAATGA here?
A: 11.2 upbm affinity estimate (log intensity, higher = more binding, comparable within an allelic series)

Q: GCCTCCCA was tested. Which binding signal did it give?
A: 9.58 upbm affinity estimate (log intensity, higher = more binding, comparable within an allelic series)

Q: With AGCCACGG as the sequence, how does the binding signal read?
A: 9.64 upbm affinity estimate (log intensity, higher = more binding, comparable within an allelic series)

Q: For GACCCTCC, which binding signal is on record?
A: 9.64 upbm affinity estimate (log intensity, higher = more binding, comparable within an allelic series)

Q: For CCGAGAGG, which binding signal is on record?
A: 9.41 upbm affinity estimate (log intensity, higher = more binding, comparable within an allelic series)

Q: For CCCGAGGG, which binding signal is on record?
A: 9.47 upbm affinity estimate (log intensity, higher = more binding, comparable within an allelic series)

Target: HOXC10 (Homo sapiens, UniProt Q9NYD6 254-340)
Sequence (Q9NYD6 254-340): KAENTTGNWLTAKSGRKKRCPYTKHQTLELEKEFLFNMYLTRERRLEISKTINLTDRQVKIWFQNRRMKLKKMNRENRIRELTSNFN
Experiment: PBM; 200 nM protein, PBS
Conditions: dsDNA, one strand shown

Q: How did the binding signal turn out when CAGGCTTC was run?
A: 9.9 upbm affinity estimate (log intensity, higher = more binding, comparable within an allelic series)

Q: For CCCCCTTC, which binding signal is on record?
A: 9.64 upbm affinity estimate (log intensity, higher = more binding, comparable within an allelic series)

Q: With GAGGTTGC as the sequence, how does the binding signal read?
A: 9.94 upbm affinity estimate (log intensity, higher = more binding, comparable within an allelic series)

Q: For GCCAAGCC, which binding signal is on record?
A: 10.1 upbm affinity estimate (log intensity, higher = more binding, comparable within an allelic series)

Q: How did the binding signal turn out when CCCTCTCG was run?
A: 10.1 upbm affinity estimate (log intensity, higher = more binding, comparable within an allelic series)

Q: How did the binding signal turn out when CCCCACGG was run?
A: 10.1 upbm affinity estimate (log intensity, higher = more binding, comparable within an allelic series)

Q: How did the binding signal turn out when GCCCCGAC was run?
A: 10.1 upbm affinity estimate (log intensity, higher = more binding, comparable within an allelic series)

Q: CCGGCAGG was tested. Which binding signal did it give?
A: 10.2 upbm affinity estimate (log intensity, higher = more binding, comparable within an allelic series)

Q: CGCGCGCG was tested. Which binding signal did it give?
A: 10.1 upbm affinity estimate (log intensity, higher = more binding, comparable within an allelic series)

Q: How did the binding signal turn out when CCCGAAGG was run?
A: 9.96 upbm affinity estimate (log intensity, higher = more binding, comparable within an allelic series)

Target: ALX4 (Homo sapiens, UniProt Q9H161 200-286)
Sequence (Q9H161 200-286): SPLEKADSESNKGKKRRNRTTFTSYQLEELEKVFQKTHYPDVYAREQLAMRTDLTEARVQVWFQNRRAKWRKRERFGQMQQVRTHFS
Experiment: PBM; 200 nM protein, PBS
Conditions: dsDNA, one strand shown

Q: How did the binding signal turn out when GCGGACCC was run?
A: 8.35 upbm affinity estimate (log intensity, higher = more binding, comparable within an allelic series)

Q: Which binding signal does the source give for CCGAAGGC here?
A: 8.05 upbm affinity estimate (log intensity, higher = more binding, comparable within an allelic series)

Q: Which binding signal does the source give for ACCTTCGC here?
A: 8.16 upbm affinity estimate (log intensity, higher = more binding, comparable within an allelic series)

Q: With GCCTCCCA as the sequence, how does the binding signal read?
A: 8.34 upbm affinity estimate (log intensity, higher = more binding, comparable within an allelic series)

Q: How did the binding signal turn out when CCCGAAGG was run?
A: 7.8 upbm affinity estimate (log intensity, higher = more binding, comparable within an allelic series)

Target: T2, PAX4 (Homo sapiens, UniProt O43316 9-242, R200K)
T2 sequence: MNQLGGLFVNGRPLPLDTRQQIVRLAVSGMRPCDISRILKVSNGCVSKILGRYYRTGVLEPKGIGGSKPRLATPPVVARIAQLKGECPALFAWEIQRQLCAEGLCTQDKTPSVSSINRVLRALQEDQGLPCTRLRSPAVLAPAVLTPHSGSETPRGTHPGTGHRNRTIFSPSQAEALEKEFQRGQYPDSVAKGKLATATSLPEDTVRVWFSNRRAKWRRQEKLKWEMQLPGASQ
Experiment: PBM; 200 nM protein, PBS
Conditions: dsDNA, one strand shown

Q: With CCCTGGTC as the sequence, how does the binding signal read?
A: 9.07 upbm affinity estimate (log intensity, higher = more binding, comparable within an allelic series)

Q: For GCACCACC, which binding signal is on record?
A: 9.27 upbm affinity estimate (log intensity, higher = more binding, comparable within an allelic series)

Q: TAATTTGA was tested. Which binding signal did it give?
A: 11.7 upbm affinity estimate (log intensity, higher = more binding, comparable within an allelic series)

Target: PRRX1 (Homo sapiens, UniProt P54821 80-166, F113S)
Sequence (P54821 80-166 F113S): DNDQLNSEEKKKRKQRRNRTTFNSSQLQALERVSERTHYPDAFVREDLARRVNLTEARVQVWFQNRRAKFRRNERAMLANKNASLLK
Experiment: PBM; 200 nM protein, PBS
Conditions: dsDNA, one strand shown

Q: How did the binding signal turn out when CCCCAGGC was run?
A: 9.11 upbm affinity estimate (log intensity, higher = more binding, comparable within an allelic series)

Q: CAGGCTTC was tested. Which binding signal did it give?
A: 9.37 upbm affinity estimate (log intensity, higher = more binding, comparable within an allelic series)

Q: How did the binding signal turn out when GAGGTTGC was run?
A: 9.19 upbm affinity estimate (log intensity, higher = more binding, comparable within an allelic series)

Q: How did the binding signal turn out when CCCCCCAG was run?
A: 9 upbm affinity estimate (log intensity, higher = more binding, comparable within an allelic series)

Q: Which binding signal does the source give for TAATTTGA here?
A: 10.7 upbm affinity estimate (log intensity, higher = more binding, comparable within an allelic series)

Q: Which binding signal does the source give for GCCCCGAC here?
A: 9.25 upbm affinity estimate (log intensity, higher = more binding, comparable within an allelic series)

Q: For CAGGAAGG, which binding signal is on record?
A: 9.25 upbm affinity estimate (log intensity, higher = more binding, comparable within an allelic series)

Q: GGGGGAAC was tested. Which binding signal did it give?
A: 9.45 upbm affinity estimate (log intensity, higher = more binding, comparable within an allelic series)

Target: T3, PAX4 (Homo sapiens, UniProt O43316 9-242)
T3 sequence: T2 sequence with K192R
Experiment: PBM; 200 nM protein, PBS
Conditions: dsDNA, one strand shown

Q: CCCTGGTC was tested. Which binding signal did it give?
A: 9.08 upbm affinity estimate (log intensity, higher = more binding, comparable within an allelic series)

Q: For GCACCACC, which binding signal is on record?
A: 9.29 upbm affinity estimate (log intensity, higher = more binding, comparable within an allelic series)

Q: For TAATTTGA, which binding signal is on record?
A: 12.2 upbm affinity estimate (log intensity, higher = more binding, comparable within an allelic series)

Target: HOXB6 (Homo sapiens, UniProt P17509 132-218, K202E)
Sequence (P17509 132-218 K202E): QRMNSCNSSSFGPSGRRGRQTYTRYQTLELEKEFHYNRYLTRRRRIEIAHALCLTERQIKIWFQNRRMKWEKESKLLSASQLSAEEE
Experiment: PBM; 200 nM protein, PBS
Conditions: dsDNA, one strand shown

Q: CCGGACGG was tested. Which binding signal did it give?
A: 8.96 upbm affinity estimate (log intensity, higher = more binding, comparable within an allelic series)

Q: GCCCGGAC was tested. Which binding signal did it give?
A: 9.01 upbm affinity estimate (log intensity, higher = more binding, comparable within an allelic series)

Q: With CAGCCTCC as the sequence, how does the binding signal read?
A: 8.86 upbm affinity estimate (log intensity, higher = more binding, comparable within an allelic series)

Q: With GCCGGCCC as the sequence, how does the binding signal read?
A: 8.94 upbm affinity estimate (log intensity, higher = more binding, comparable within an allelic series)

Target: ALX4 (Homo sapiens, UniProt Q9H161 200-286, Q225E)
Sequence (Q9H161 200-286 Q225E): as the sequence (Q9H161 200-286) above, with Q26E counted along it
Experiment: PBM; 200 nM protein, PBS
Conditions: dsDNA, one strand shown

Q: For GCGGACCC, which binding signal is on record?
A: 8.27 upbm affinity estimate (log intensity, higher = more binding, comparable within an allelic series)

Q: For CCGAAGGC, which binding signal is on record?
A: 8.35 upbm affinity estimate (log intensity, higher = more binding, comparable within an allelic series)

Q: For ACCTTCGC, which binding signal is on record?
A: 8.2 upbm affinity estimate (log intensity, higher = more binding, comparable within an allelic series)

Q: With GCCTCCCA as the sequence, how does the binding signal read?
A: 8.34 upbm affinity estimate (log intensity, higher = more binding, comparable within an allelic series)
